IP6K1 inh – Primary qHTS assay for small molecule inhibitors of Inositol hexaphosphate kinase 1 (IP6K1). activity change, % (series mostly up to about 58 µM). 0.81% of 140,000 active. Inositol hexakisphosphate kinase 1 (Homo sapiens), Q92551. AID 1645851, 2021. IP6K1 kinase, ADP-Glo luminescence, 2 h; stronger effect = lower value; in the data active = activity change below about -25%; also: % is scaled to controls: 0 for no effect and ±100 for the full control effect
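ADP-Glo luminescence measures ADP made by human IP6K1 during a 2 h RT reaction with ATP/IP6 (mix at 1.3 mM/130 uM); top library doses 57.5 and 19.1 uM final.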
SNCA expr inhib – Primary qHTS assay for inhibitors of alpha-synuclein gene (SNCA) expression; HEK-293 SNCA-luciferase knock-in, luminescence, 24 h; Potency, µM (highest dose often 57.2 µM), for inactives: at the top dose activity change, negative = inhibition, actives largely listed as inhibitors; 0.17% of 140,000 active; AID 1671194, 2021;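 also: potency is read from the fitted curve at half-maximal effect; plate controls were DMSO cells for no effect and cell-free wells for full effect; nearly all actives have a fitted effect of over 45% in size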
HEK293 viab – GF-AFC viability counterscreen for inhibitors of alpha-synuclein gene (SNCA) expression; HEK-293-SNCA-luc viability, GF-AFC fluorescence, 24 h; Potency, µM (doses to about 57.1 µM), for inactives: at the highest dose activity change, negative = cytotoxicity, hits mostly cytotoxic; AID 1671193, 2021; 0.12% of 150,000 active;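 also: potency is read from the fitted curve at half-maximal effect; 0% = DMSO-treated cells and -100% = medium-only wells without cells; nearly all actives have a fitted effect of over 30% in size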
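Cytotoxicity counterscreen: after 24 h compound treatment of genome-edited SNCA-luciferase HEK-293 cells, live-cell protease substrate GF-AFC read by fluorescence after 30 min; activity scaled between DMSO (0%) and medium-only (-100%), curves Hill-fitted.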
KDM5B inhibitor – Primary screen for KDM5B Histone Demethylases FDH-coupled qHTS; Lysine-specific demethylase 5B (Homo sapiens), Q9UGL1; KDM5B demethylase, FDH-coupled NADH fluorescence (FDH is formaldehyde dehydrogenase); Potency, µM (highest dose often 57.7 µM), hits mostly inhibitors; 2.6% of 220,000 active; also: potency is read from the fitted curve at half-maximal effect; 0% is about no effect; nearly all actives have a fitted effect of over 70% in size
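Measured: NADH fluorescence change, 30 min, RT. System: KDM5BΔAP 200 nM final, H3K4me3 peptide, α-KG, Fe(II), ascorbate, NAD⁺ plus FDH, pH 7.5 HEPES. Compounds: titrated, 10 min pre-incubation with enzyme.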
* = called active by the depositor; i = inactive; ? = inconclusive; . = no result given; [ ] = dose if it differs, or a comment. An excerpt weighted towards active compounds, which were near 2.8% of everything screened. Unless noted, calls follow the shape of the dose curve; as a rule, active = well fitted curve in the direction sought with a large enough effect; inconclusive = small, poorly fitted or top-dose-only effect, or another doubt; inactive = no such curve, though single readings can be large; an effect the other way counts as inactive or inconclusive.

SMILES	IP6K1 inh	SNCA expr inhib	HEK293 viab	KDM5B inhibitor
COc1ccccc1CN1Cc2[nH]cnc2C[C@H]1c1nc(-c2cccc(C)c2)no1	0.0	?	-16.0%[87.6 µM]	i
COCCN1C(=O)c2ccccc2C(C(=O)Nc2ccc(C)cc2Cl)C12CCCC2 (stereo unspecified)	7.3	?	-6.6%	28.2µM*
O=C(Cc1c[nH]c2ncc(-c3ccsc3)cc12)N1CCOCC1	-14.4	0.4%[87.6 µM]	6.1%[87.6 µM]	31.6µM*
Cc1ccc(-c2cc3c(nc2-c2ccccc2)nc(C(=O)NCCN(C)C)n3C)cc1	8.9	8.3%[87.6 µM]	-22.0%[87.6 µM]	i
COc1cc(OC)cc(C(=O)N2CCC3(CC2)N=C(c2ccc(Cl)cc2)NO3)c1	-11.9	-14.1%	-0.7%	?
CC(=O)N1CCCC(C(=O)N2CCC(c3ccccc3)CC2)C1 (stereo unspecified)	-5.4	-6.6%[87.6 µM]	0.1%[87.6 µM]	.
CN(C)c1ccc(-c2nnc([C@H]3CCN(C4CCC4)C3)o2)cc1	-2.9	68.1%[87.6 µM]	-3.0%[87.6 µM]	28.2µM*
COc1ccc(-c2ncc(CN3CCCC4(C3)CN(C)C(=O)O4)cn2)cc1 (stereo unspecified)	-11.0	8.0%	-6.1%	14.1µM*
Cc1noc(C)c1S(=O)(=O)NCC1(COc2cnccn2)C[C@@H](O)[C@@H](O)C1 (stereo partly specified)	7.2	5.3%[87.6 µM]	3.3%[87.6 µM]	i
O=C(c1cc[nH]c(=O)c1)N1C[C@@H](COCC2CC2)[C@H](c2ccccn2)C1	6.0	-5.4%	4.8%	28.2µM*
CC(C)NC(=O)c1nc(-c2ccc(F)cc2)c2ccccn12	6.0	3.5%[87.6 µM]	6.9%[87.6 µM]	35.5µM*
CC(C)NC(=O)N[C@H]1CCN2C(=O)c3cc(-c4ccc(Cl)cc4)ccc3NC(=O)[C@H]12	-2.7	23.9%[87.6 µM]	2.7%[87.6 µM]	31.6µM*
CNC(=O)CCn1ncc2cc(OCc3ccccc3-c3cccc(C)c3)ccc21	16.1	1.1%[87.6 µM]	?	35.5µM*
O=C(Nc1ccc(Cl)cc1Cl)c1ccc2ccnn2c1	-5.7	2.7%[87.6 µM]	4.3%[87.6 µM]	?
COCCNc1ncccc1-c1noc([C@@H]2CCCN2Cc2ccco2)n1	-6.3	-21.1%[87.6 µM]	-8.0%[87.6 µM]	28.2µM*
COc1ccc(CNC(=O)c2nc3nc(-c4ccccc4)c(Cl)cc3n2C)cc1OC	5.6	?	-20.8%[87.6 µM]	35.5µM*
Cc1noc(-c2cccc(OC3CN(C(=O)c4cnn(C)c4)C3)c2)n1	12.7	1.5%	-4.5%	i
O=C(O)COCC(=O)N[C@H]1CCN2C(=O)c3cc(-c4ccccc4F)ccc3NC(=O)[C@H]12	-8.4	-0.4%	-0.7%	i
COCCn1cnc2ccc(-c3cccc(O)c3)nc2c1=O	-1.0	?	1.3%[87.6 µM]	i
Oc1ccc(-n2nnnc2SCc2cc(Cl)c3c(c2)OCCO3)cc1	.	.	.	i
CCNC(=O)c1ccc2c(c1)C1(CCN(CC3CC3)C1)CN2Cc1ccccc1 (stereo unspecified)	11.2	1.7%[87.6 µM]	-6.4%[87.6 µM]	35.5µM*
CN(C)CCOCC1(C)COc2ccc(C(=O)NCc3cccc(F)c3)cc2N1 (stereo unspecified)	-8.6	-7.7%[87.6 µM]	7.9%[87.6 µM]	39.8µM*
CCCc1noc(-c2cccn3c(CNC(=O)c4ccc(C)cc4)nnc23)n1	-1.0	?	-8.4%	25.1µM*
O=C(Cc1c[nH]c2ncc(-c3ccc(F)cc3)cc12)N1CCOCC1	-21.2	1.0%[87.6 µM]	-1.9%[87.6 µM]	28.2µM*
Fc1ccc(OCc2cc(-c3ccco3)on2)c(Br)c1	.	.	.	i
SMILES	IP6K1 inh	SNCA expr inhib	HEK293 viab	KDM5B inhibitor
Cn1nc(C(=O)NC2CCCc3c2[nH]c2ccccc32)c2ccccc2c1=O (stereo unspecified)	0.0	-5.2%	-4.1%	25.1µM*
CN(C)C[C@@H]1CN(c2ncccn2)C[C@H]1NC(=O)NCCc1ccccc1	3.2	-22.9%	-6.3%	?
CCOCCNc1nc(N)nc2c1CCN(C(=O)C1(N)CCC1)CC2	-0.3	-17.4%	-2.8%	i
O=C(Nc1ccccc1)O[C@@H]1CO[C@H]2[C@@H]1OC[C@@H]2NC(=O)C1CC1	7.1	-2.3%[87.6 µM]	-0.1%[87.6 µM]	i
Cc1oc(-c2ccccc2)nc1CC(=O)NC12CC3CC(CC(C3)C1)C2	.	.	.	i
CN[C@@H](CC(C)C)c1nc(-c2cccnn2)no1	-8.6	-15.4%	-8.3%	i
OC[C@@H]1O[C@H](CNCc2cccc(Cl)c2)[C@H](N2CCN(c3ccccn3)CC2)[C@@H]1O	7.7	4.5%	1.5%	25.1µM*
Cc1noc(C)c1-c1cc2cc(C(C)C)oc2c(-c2cccnc2)n1	-7.1	46.1%[87.6 µM]	3.2%[87.6 µM]	31.6µM*
CN(C)c1nc(CN2CC(C)(Cc3ccc4c(c3)OCO4)CCC2=O)cs1 (stereo unspecified)	21.2	71.6%	-9.9%	i
Cc1ccc(C)c(C(=O)NCc2nnc3cc(-c4nc(C5CC5)no4)ccn23)c1	32.7	-17.7%	0.6%	14.1µM*
Cc1cccc(C)c1-c1nc(C(=O)N2CCCC2)n2ccccc12	10.8	-0.4%[87.6 µM]	1.5%[87.6 µM]	39.8µM*
CCNC(=O)[C@@H]1C[C@H](NC(=O)c2ccc(CO)o2)CN1Cc1nccs1	7.8	5.0%	5.0%	i
COCCOc1ncccc1-c1noc([C@@H]2CCCN2C2CCN(C)CC2)n1	-8.7	-5.4%[87.6 µM]	-3.0%[87.6 µM]	i
O=C(NC1CCCc2c1[nH]c1ccccc21)c1ccccc1 (stereo unspecified)	-4.3	27.6%	6.8%	?
Cc1nn(C(=O)c2ccccc2)c(C)c1Sc1ccc(Cl)cc1	-10.9	?	20µM*	i
CCc1noc(-c2ccn3c(CNC(=O)c4cc(F)ccc4Cl)nnc3c2)n1	6.9	3.4%	-6.0%	28.2µM*
CC(C)CCN1CCCCCCNC(=O)[C@@H]2CCC[C@@H]21	8.4	22.7%	0.5%	10µM*
O=C1COc2ccc(-c3cc(F)cc(F)c3)nc2CN1Cc1ccccc1	-5.6	-12.7%[87.6 µM]	0.8%[87.6 µM]	31.6µM*
O=C(c1ccc2c(c1)OCO2)N1CCN(c2nnc3ccccn23)CC1	13.3	-6.2%	11.9%	25.1µM*
COc1cc(NC(=O)Cn2c(Nc3cc(C)cc(C)c3)nc(C)cc2=O)cc(OC)c1OC	0.4	-18.0%	-27.9%	i
COc1ccccc1NC(=O)Cn1nc2c3cc(F)ccc3n(Cc3cccc(C)c3)cc-2c1=O	7.5	-3.8%	-11.9%	i
CCOc1ccccc1C(=O)NCc1nnc2ccc(-c3ccccc3)nn12	3.1	30.5%	-0.6%	25.1µM*
Cc1c(Cl)cccc1NC(=O)NCc1c(-n2cccc2)sc2c1CCCC2	0.9	-1.2%	-11.8%	i
COC1CCOC2(CCN(C(=O)C3(c4ccccc4)CC3)CC2)C1 (stereo unspecified)	0.9	-3.8%	1.8%[12.5 µM]	i
COc1ccc(CN2C(=O)COC[C@H]2C(=O)N2CCSCC2)c(OC)c1	5.9	-23.7%	4.8%	?
c1cncc(CN2CCc3c(sc4ncnc(N5CCCC5)c34)C2)c1	-0.7	-25.0%	9.1%	?
O=C1NCCCCCCN(Cc2ccncc2)[C@@H]2CN(Cc3ccncc3F)CC[C@H]12	1.6	6.6%	-6.1%	20µM*
CN(C)c1ccc(CN2CCNc3cnc(-c4ccccc4)cc3C2)cc1	-13.6	29.1%[87.6 µM]	-13.2%[87.6 µM]	?

Assay outcomes (PubChem BioAssay)
